Assay in all cases: yeast three-hybrid, YBZ-1, SC-Leu-His + 0.5 mM 3-AT, 4 days
Common to all, as to settings: tags: N-Gal4 AD-HA kept; label: inside an RPR1-promoter hybrid RNA with tandem MS2 sites; ssRNA

For experiment [1], the target named is PUM1 PUF domain R8-QWF (Homo sapiens, UniProt Q14671 828-1176, N1122Q;Y1123W;Q1126F). An outline of the steps:
(§1)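 A centromeric plasmid in strain YBZ-1 co-expressed Pumilio-1 PUF domain libraries, randomized at the three base-contacting residues of each repeat, with matching RNA elements; the strain carries a LexA–MS2 coat fusion and a HIS3 reporter. After four days on SC-Leu (input) or SC-Leu-His + 0.5 mM 3-AT (selection), the repeat regions were PCR-amplified and Illumina-sequenced. The interaction score is the log change in variant frequency from input to selection, using log2 and a pseudocount of 1 where absent.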

Experiment [2] deals with PUM1 PUF domain R8-KFM (Homo sapiens, UniProt Q14671 828-1176, N1122K;Y1123F;Q1126M). The procedure, abridged:
as §1

The target in experiment [3] is PUM1 PUF domain R8-RFA (Homo sapiens, UniProt Q14671 828-1176, N1122R;Y1123F;Q1126A). An outline of the steps:
as §1

Experiment [4] has as its target PUM1 PUF domain R7-ISR (Homo sapiens, UniProt Q14671 828-1176, S1079I;N1080S;E1083R). An outline of the steps:
as §1

The target in experiment [5] is PUM1 PUF domain R7-MSG (Homo sapiens, UniProt Q14671 828-1176, S1079M;N1080S;E1083G). The procedure, abridged:
as §1

Experiment [6] has as its target PUM1 PUF domain R1-NCS (Homo sapiens, UniProt Q14671 828-1176, S863N;R864C;Q867S). An outline of the steps: as §1
Experiment [7] addresses PUM1 PUF domain R1-CRR (Homo sapiens, UniProt Q14671 828-1176, S863C;Q867R). An outline of the steps:
as §1

The target of experiment [8] is PUM1 PUF domain R4-TPA (Homo sapiens, UniProt Q14671 828-1176, N971T;H972P;Q975A). An outline of the steps: as §1
Experiment [9] deals with PUM1 PUF domain R4-SQS (Homo sapiens, UniProt Q14671 828-1176, N971S;H972Q;Q975S). An outline of the steps: as §1
Experiment [10] concerns the target PUM1 PUF domain R5-CRR (Homo sapiens, UniProt Q14671 828-1176, Q1011R). The procedure, abridged: as §1
In experiment [11] the target is PUM1 PUF domain R4-QPC (Homo sapiens, UniProt Q14671 828-1176, N971Q;H972P;Q975C). An outline of the steps:
as §1

Experiment [12] has as its target PUM1 PUF domain R3-TRV (Homo sapiens, UniProt Q14671 828-1176, C935T;Q939V). The procedure, abridged: as §1
Experiment [13] addresses T1, PUM1 PUF domain R6-FYK (Homo sapiens, UniProt Q14671 828-1176, N1043F;Q1047K).
T1 sequence: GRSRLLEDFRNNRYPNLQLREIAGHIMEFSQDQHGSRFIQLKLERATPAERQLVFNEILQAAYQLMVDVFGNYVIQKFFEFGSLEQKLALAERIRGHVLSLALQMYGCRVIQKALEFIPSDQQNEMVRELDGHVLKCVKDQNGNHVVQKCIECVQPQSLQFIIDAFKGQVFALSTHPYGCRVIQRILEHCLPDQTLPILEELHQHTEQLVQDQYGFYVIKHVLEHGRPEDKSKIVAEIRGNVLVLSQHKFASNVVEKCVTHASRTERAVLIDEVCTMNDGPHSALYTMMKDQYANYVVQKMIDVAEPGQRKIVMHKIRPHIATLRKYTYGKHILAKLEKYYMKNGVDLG
An outline of the steps: as §1

Experiment [14] addresses PUM1 PUF domain R5-RGN (Homo sapiens, UniProt Q14671 828-1176, C1007R;R1008G;Q1011N). An outline of the steps:
as §1

For experiment [15], the target named is PUM1 PUF domain R3-SRW (Homo sapiens, UniProt Q14671 828-1176, C935S;Q939W). The procedure, abridged:
as §1

Experiment [16] has as its target PUM1 PUF domain R5-KNS (Homo sapiens, UniProt Q14671 828-1176, C1007K;R1008N;Q1011S). The procedure, abridged: as §1
For experiment [17], the target named is PUM1 PUF domain R5-RSS (Homo sapiens, UniProt Q14671 828-1176, C1007R;R1008S;Q1011S). The procedure, abridged:
as §1

The target in experiment [18] is PUM1 PUF domain R3-LSS (Homo sapiens, UniProt Q14671 828-1176, C935L;R936S;Q939S). The procedure, abridged: as §1

Sequence of PUM1 PUF domain R4-TPA (Q14671 828-1176 N971T/H972P/Q975A): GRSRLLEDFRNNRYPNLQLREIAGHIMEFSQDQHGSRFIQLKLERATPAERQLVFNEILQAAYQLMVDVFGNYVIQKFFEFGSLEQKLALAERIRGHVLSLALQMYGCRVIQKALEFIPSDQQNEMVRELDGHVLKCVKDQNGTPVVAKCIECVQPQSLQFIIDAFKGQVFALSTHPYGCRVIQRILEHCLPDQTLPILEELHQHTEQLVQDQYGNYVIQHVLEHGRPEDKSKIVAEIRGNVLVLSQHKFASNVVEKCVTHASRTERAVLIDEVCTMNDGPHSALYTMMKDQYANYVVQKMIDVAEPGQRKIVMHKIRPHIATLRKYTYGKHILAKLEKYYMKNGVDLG

Consider “GGCUAGAACUAGUGGAUCCCCCGGCGCCCGGCGGCUCGAGCCCGGGUAAGCGUAAAUAGUCUGCAUGCCGCCGGGCGCCAUGCCUGCAGGUCGACUCUAGAAAACAUG”, for which the values for the binding signal in [1], in [2] and in experiment [3] were 2.87 log2 enrichment (interaction score), 2.54 log2 enrichment (interaction score) and 5.73 log2 enrichment (interaction score), respectively.

In the case of “GGCUAGAACUAGUGGAUCCCCCGGCGCCCGGCGGCUCGAGCCCGGGUAAGUUUAAAUAGUCUGCAUGCCGCCGGGCGCCAUGCCUGCAGGUCGACUCUAGAAAACAUG”, the binding signal in experiment [4] was 5.98 log2 enrichment (interaction score); in experiment [5], 3.37 log2 enrichment (interaction score).

Consider “GGCUAGAACUAGUGGAUCCCCCGGCGCCCGGCGGCUCGAGCCCGGGUAAGUGUAAAUUGUCUGCAUGCCGCCGGGCGCCAUGCCUGCAGGUCGACUCUAGAAAACAUG”, for which the binding signal is 3.38 log2 enrichment (interaction score) in [6] and 0.67 log2 enrichment (interaction score) in [7].

Turning to “GGCUAGAACUAGUGGAUCCCCCGGCGCCCGGCGGCUCGAGCCCGGGUAAGUGUAAAUCGUCUGCAUGCCGCCGGGCGCCAUGCCUGCAGGUCGACUCUAGAAAACAUG”, in [7], the binding signal is 2.5 log2 enrichment (interaction score).

As for “GGCUAGAACUAGUGGAUCCCCCGGCGCCCGGCGGCUCGAGCCCGGGUAAGUGUAAAUAGUCUGCAUGCCGCCGGGCGCCAUGCCUGCAGGUCGACUCUAGAAAACAUG”, the binding signal in experiment [8] is 3.35 log2 enrichment (interaction score); in experiment [9], 2.72 log2 enrichment (interaction score); in experiment [10], 2.75 log2 enrichment (interaction score); in experiment [1], 2.1 log2 enrichment (interaction score); in experiment [2], 2.58 log2 enrichment (interaction score); in [11], 0.51 log2 enrichment (interaction score). Moreover, the binding signal in [12] was 2.47 log2 enrichment (interaction score); in experiment [3], 5.72 log2 enrichment (interaction score); in experiment [13], 5.82 log2 enrichment (interaction score); in [14], 0.69 log2 enrichment (interaction score); in experiment [15], 2.61 log2 enrichment (interaction score).

Regarding “GGCUAGAACUAGUGGAUCCCCCGGCGCCCGGCGGCUCGAGCCCGGGUAAGUGUCAAUAGUCUGCAUGCCGCCGGGCGCCAUGCCUGCAGGUCGACUCUAGAAAACAUG”, the binding signal is 4.54 log2 enrichment (interaction score) in experiment [16], 4.63 log2 enrichment (interaction score) in [10] and 2.89 log2 enrichment (interaction score) in [17].

For the sequence “GGCUAGAACUAGUGGAUCCCCCGGCGCCCGGCGGCUCGAGCCCGGGUAAGUGUAAUUAGUCUGCAUGCCGCCGGGCGCCAUGCCUGCAGGUCGACUCUAGAAAACAUG”, the binding signal is 3.25 log2 enrichment (interaction score) in experiment [18] and 2.79 log2 enrichment (interaction score) in [12].

Values taken from paper PMC8384837, “Expanding the binding specificity for RNA recognition by a PUF domain”.
